Source: PubChem BioAssay (Tox21)
Values without a mark were called inactive. Results filed as inconclusive are left out. Entries that show only a call come without a potency. The source made the active and inactive calls. Unless noted, the call rests on the fitted dose curve; in most records, active means well fitted curve in the direction sought with a large enough effect in the repeat runs; inconclusive means weak or mixed curves; inactive means no such curve, though single readings can be large; an effect the other way counts as inactive or inconclusive.

Legend:
[1] = qHTS assay to identify small molecule agonists of H2AX (AID 1224845; active means well fitted activation curve with a large enough effect in the signal ratio in the repeat runs, not every such curve was filed as active; the % refers to the signal ratio)
Summary of the method: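 Wild-type CHO-K1 cells, plated overnight, exposed 3hr at 37C to 15 concentrations (0.76% DMSO final). Lysed, then HTRF anti-pH2AX (S139) cryptate and anti-H2AX-d2 antibodies, 24 hr room temperature; 665/620 nm emission read.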

[2] = qHTS assay to identify small molecule agonists of the hypoxia (HIF-1) signaling pathway (AID 1224846; active means well fitted activation curve with a large enough effect in the signal ratio in the repeat runs, not every such curve was filed as active; the % refers to the signal ratio)
Summary of the method: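 Reporter induction in HRE-bla ME-180 cells is taken as agonism: cells sit 5 hrs after plating, receive compounds or DMSO only, incubate 17 hrs at 37C under 5% CO2, and are loaded with CCF4-AM for beta-lactamase FRET measurement.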

[3] = qHTS assay to identify small molecule agonists of H2AX - cell viability counter screen (AID 1224847; calls by dose curve; further: top concentration of the series differs between compounds; nearly all actives have a fitted effect of over 30% in size)
Summary of the method: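 We seed wild-type CHO-K1 cells overnight, treat them for 3 hr at 37C with compounds in 15-concentration series, and quantify remaining viability by CellTiter-Glo luminescence.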

[4] = qHTS assay to identify small molecule antagonists of the estrogen related receptor (ERR) signaling pathway from Tox21 library (AID 1224848); further: nearly all actives have a fitted effect of over 50% in size
Summary of the method: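 Quantitative high-throughput format: ERR reporter cells (2,000/well) pre-incubated 6 h, treated 18 h at 37 C with compounds in DMSO alongside positive and negative controls, then read by ONE-Glo luminescence.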

[5] = qHTS assay to identify small molecule agonists of the estrogen related receptor (ERR) signaling pathway from Tox21 library (AID 1224849; calls by dose curve; further: nearly all actives have a fitted effect of over 15% in size); conditions: ERR reporter cell line, ONE-Glo luciferase, 18 h; at 92.4 µM (top of the series) unless noted
Summary of the method: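 Tox21 compounds tested for ERR agonism in an NTP reporter cell line: 18 h treatment at 37 C, then ONE-Glo luminescence.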

[6] = qHTS RealTime-Glo MT Cell Viability Assay in HepG2 cells - 24 hour (AID 1224867); further: nearly all actives have a fitted effect of over 50% in size
Summary of the method: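 Compound treatment began 5 h after plating HepG2 cells (600/well) with NanoLuc luciferase and prosubstrate. Plates stayed at 37 C for 40 h; luminescence was captured at six time points, 0 h through 40 h.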

[7] = qHTS RealTime-Glo MT Cell Viability Assay in HEK293 cells - 32 hour (AID 1224868); further: top concentration of the series differs between compounds; nearly all actives have a fitted effect of over 50% in size
Summary of the method: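 Quantitative high-throughput screen of the Tox21 10K library in HEK293: cells and RealTime-Glo reagents plated together, compound added at 5 h, luminescence monitored through 40 h at 37 C.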

[8] = A CellTox Green Cytotoxicity Assay to monitor cytotoxicity in HEK293 cells - 0 hour (AID 1224869); further: nearly all actives have a fitted effect of over 50% in size
Summary of the method: (§1)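 Tox21 screen in HEK293: membrane-impermeant cyanine dye fluoresces on binding dead-cell DNA; compound pinned 5 h post-seeding, plates held at 37 C, signal read repeatedly through 40 h.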

[9] = qHTS RealTime-Glo MT Cell Viability Assay in HepG2 cells - 40 hour (AID 1224870); further: nearly all actives have a fitted effect of over 50% in size; further: potency means the concentration at half of the fitted maximal effect
Summary of the method: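 HepG2 cells (600/well) mixed with RealTime-Glo MT reagent, settled 5 h at 37 C/5% CO2 before compound addition. Nonlytic NanoLuc luminescence from viable-cell prosubstrate reduction read repeatedly during 40 h treatment at 37 C.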

[10] = A CellTox Green Cytotoxicity Assay to monitor cytotoxicity in HEK293 cells - 40 hour (AID 1224871); further: nearly all actives have a fitted effect of over 45% in size
Summary of the method: as §1

O=C(CCl)NCO
outcome [1]: inactive | outcome [2]: inactive | Potency [3]: inactive | Potency [4]: inactive | activity change, positive = activation [5]: 7.02% | Potency [6]: inactive | Potency [7]: inactive | outcome [8]: inactive | Potency [9]: inactive | Potency [10]: inactive

CC(C)(C)NC[C@H](O)c1ccc(O)cc1Cl
outcome [1]: inactive | outcome [2]: inactive | Potency [3]: inactive | Potency [4]: inactive | activity change, positive = activation [5]: 0.107% [at 42.5 µM] | Potency [6]: inactive | outcome [8]: inactive | Potency [9]: inactive | Potency [10]: inactive

CCN(CC)CCOC(=O)C(O)(c1ccccc1)c1ccccc1
outcome [1]: inactive | outcome [2]: inactive | Potency [3]: inactive | Potency [4]: inactive | activity change, positive = activation [5]: 2.32% [at 42.5 µM] | Potency [6]: inactive | Potency [7]: inactive | outcome [8]: inactive | Potency [9]: inactive | Potency [10]: inactive

CCCCS(=O)(=O)Cl
outcome [1]: inactive | outcome [2]: inactive | Potency [3]: inactive | Potency [4]: inactive | activity change, positive = activation [5]: -4.82% | Potency [6]: inactive | Potency [7]: inactive | outcome [8]: inactive | Potency [9]: inactive | Potency [10]: inactive

CC[C@@H](CO)NC(=O)[C@@H]1C=C2c3cccc4c3c(cn4C)C[C@H]2N(C)C1
outcome [1]: inactive | outcome [2]: inactive | Potency [3]: inactive | Potency [4]: inactive | activity change, positive = activation [5]: 0.637% [at 42.5 µM] | Potency [6]: inactive | Potency [7]: inactive | outcome [8]: inactive | Potency [10]: inactive

Cc1ccc2c(c1)C1CN(C)CCC1N2 (configuration not stated)
activation (H2AX phosphorylation) [1]: -0.451% [at 31.6 µM] | activation [2]: 0.38% [at 15.8 µM] | activity change, negative = cytotoxicity [3]: -2.09% [at 31.6 µM] | activity, negative = inhibition [4]: 10.8% [at 19 µM] | activity change, positive = activation [5]: 6.1% [at 19 µM] | activity change, negative = cytotoxicity [6]: -2.75% [at 15.8 µM] | activity change, negative = cytotoxic [7]: 0.479% [at 15.8 µM] | cytotoxicity [8]: -0.0492% [at 15.8 µM] | activity change, negative = cytotoxic [9]: 2.24% [at 15.8 µM] | cytotoxicity increase [10]: -9.63% [at 15.8 µM]

COc1cc(CC(C)N)cc(OC)c1OC (configuration not stated)
outcome [1]: inactive | outcome [2]: inactive | Potency [3]: inactive | Potency [4]: inactive | activity change, positive = activation [5]: 12.1% | Potency [6]: inactive | Potency [7]: inactive | outcome [8]: inactive | Potency [10]: inactive

CN(C)CCN(C)C
outcome [1]: inactive | outcome [2]: inactive | Potency [3]: inactive | Potency [4]: inactive | activity change, positive = activation [5]: 9.25% | Potency [6]: inactive | Potency [7]: inactive | outcome [8]: inactive | Potency [9]: inactive | Potency [10]: inactive

CC[C@@H](CO)NC(=O)[C@@H]1C=C2c3cccc4[nH]cc(c34)C[C@H]2N(C)C1
outcome [1]: inactive | outcome [2]: inactive | Potency [3]: inactive | Potency [4]: inactive | activity change, positive = activation [5]: -0.565% [at 42.5 µM] | Potency [6]: inactive | Potency [7]: inactive | outcome [8]: inactive | Potency [9]: inactive | Potency [10]: inactive

CN=CNc1ccc(C)cc1C
outcome [1]: inactive | outcome [2]: inactive | Potency [3]: inactive | Potency [4]: inactive | activity change, positive = activation [5]: 1.36% | Potency [6]: inactive | Potency [7]: inactive | outcome [8]: inactive | Potency [10]: inactive

O=C(O)C(Br)(Br)Br
outcome [1]: inactive | outcome [2]: inactive | Potency [3]: inactive | Potency [4]: inactive | activity change, positive = activation [5]: 0.595% | Potency [6]: inactive | Potency [7]: inactive | outcome [8]: inactive | Potency [9]: 49 µM (active) | Potency [10]: inactive

CCNP(=S)(OC)O/C(C)=C/C(=O)OC(C)C (configuration not stated)
outcome [1]: inactive | outcome [2]: inactive | Potency [3]: inactive | Potency [6]: inactive | Potency [7]: inactive | outcome [8]: inactive | Potency [9]: inactive | Potency [10]: inactive

Cc1ccc(S(=O)(=O)N[C@@H](CCCCN)C(=O)CCl)cc1
outcome [1]: inactive | outcome [2]: inactive | Potency [3]: inactive | Potency [4]: inactive | activity change, positive = activation [5]: 0.318% [at 42.5 µM] | Potency [7]: inactive | outcome [8]: inactive | Potency [9]: inactive | Potency [10]: inactive

CN(C)C1CCCCC1
outcome [1]: inactive | outcome [2]: inactive | Potency [3]: inactive | Potency [4]: inactive | Potency [6]: inactive | outcome [8]: inactive | Potency [9]: inactive | Potency [10]: inactive

O=C(NC(=O)c1c(F)cccc1F)Nc1cc(Cl)c(F)c(Cl)c1F
outcome [1]: inactive | outcome [2]: inactive | Potency [3]: inactive | Potency [6]: inactive | Potency [7]: inactive | outcome [8]: inactive | Potency [9]: inactive | Potency [10]: inactive

CON(C)C(=O)Nc1ccc(Br)c(Cl)c1
outcome [1]: inactive | outcome [2]: inactive | Potency [3]: inactive | Potency [4]: inactive | activity change, positive = activation [5]: 0.491% | outcome [8]: inactive | Potency [9]: inactive | Potency [10]: inactive

O=C1CCCCC1Cl (configuration not stated)
outcome [1]: inactive | outcome [2]: inactive | Potency [3]: inactive | Potency [6]: inactive | Potency [7]: inactive | outcome [8]: inactive | Potency [9]: inactive | Potency [10]: inactive

O=C(Cl)OCc1ccccc1
outcome [1]: inactive | outcome [2]: inactive | Potency [3]: inactive | Potency [4]: inactive | activity change, positive = activation [5]: 6.05% | Potency [7]: inactive | outcome [8]: inactive | Potency [9]: inactive | Potency [10]: inactive

ClCCCCl
outcome [1]: inactive | outcome [2]: inactive | Potency [3]: inactive | Potency [6]: inactive | Potency [7]: inactive | outcome [8]: inactive | Potency [9]: inactive | Potency [10]: inactive

c1ccc2c(c1)CCNC2
outcome [1]: inactive | outcome [2]: inactive | Potency [3]: inactive | Potency [4]: inactive | activity change, positive = activation [5]: -19.6% | Potency [6]: inactive | Potency [10]: inactive

S=C=S
outcome [1]: inactive | outcome [2]: inactive | Potency [3]: inactive | Potency [4]: inactive | activity change, positive = activation [5]: 2.11% | Potency [6]: inactive | outcome [8]: inactive | Potency [9]: inactive | Potency [10]: inactive

CC1=C2[C@H]3OC(=O)[C@@H](C)[C@@H]3CC[C@@]2(C)C=CC1=O
outcome [1]: inactive | outcome [2]: inactive | Potency [3]: inactive | Potency [4]: inactive | activity change, positive = activation [5]: 5.47% [at 42.5 µM] | Potency [7]: inactive | outcome [8]: inactive | Potency [9]: inactive | Potency [10]: inactive

COc1ccc(C=O)cc1O
outcome [1]: inactive | outcome [2]: inactive | Potency [3]: inactive | Potency [4]: inactive | activity change, positive = activation [5]: 2.88% | Potency [6]: inactive | outcome [8]: inactive | Potency [9]: inactive | Potency [10]: inactive

O=c1[nH]c2ccccc2o1
outcome [1]: inactive | outcome [2]: inactive | Potency [3]: inactive | Potency [4]: inactive | activity change, positive = activation [5]: -3.64% | Potency [6]: inactive | outcome [8]: inactive | Potency [10]: inactive

COP(=O)(OC)O/C(C)=C/C(=O)N(C)C
outcome [1]: inactive | outcome [2]: inactive | Potency [3]: inactive | Potency [4]: inactive | activity change, positive = activation [5]: -0.44% | outcome [8]: inactive | Potency [9]: inactive | Potency [10]: inactive
